Source: PubChem BioAssay
Hits are enriched below; roughly 14% of the tested compounds scored in any of these assays.
FBPA Giardia inh = blocks Giardia fructose-bisphosphate aldolase activity; A8B2U2; purified Giardia FBPA; Potency, µM (titrated, usually from 59.6 µM), inactives show at the top dose activity, negative = inhibition, actives largely listed as inhibitors; actives 0.71% (n = 290,000); AID 2451; further: potency means the concentration at half of the fitted maximal effect; on the % scale 0 is the no-effect control and ±100 the full control effect; nearly all actives have a fitted effect of over 55% in size
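Giardia FBPA (40 nM reagent) was preincubated 10 min at RT with compound (up to 57.5 uM final), then substrate plus GAPDH/TPI/NAD/arsenate coupling system with diaphorase/resazurin was added; resorufin fluorescence (525/598 nm) was read after 20 min.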
NS1 function inh = inhibitors of influenza NS1 protein function | actives 0.4% (n = 270,000) | Potency, µM (top dose mostly 46.1 µM), for inactives: at the highest dose activity, positive = more growth | AID 2326; calls by dose curve; further: potency means the concentration at half of the fitted maximal effect; actives are rising curves; nearly all actives have a fitted effect of over 50% in size
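S. cerevisiae expressing influenza A NS1, grown in glucose, washed, then diluted 1:100 into pH 6.0 -URA galactose medium with 23 nl compound. Growth recovery read as OD600; NS1-free strain serves as control.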
Shiga toxin inh = blocks Shiga toxin action in Vero cells. Vero cells, Shiga toxin protein synthesis inhibition reporter. inhibition, % at 38.7 µM. actives 9.2% (n = 290,000). AID 2315; in the data active means inhibition mostly above about 28%, no sharp cut-off; inactive means mostly below about 43%; further: 0% is about no effect
CHX counter = counter-screen hit for Shiga toxin inhibitors, cycloheximide. cell reporter, cycloheximide protein synthesis inhibition counterscreen. max response, %. actives 12% (n = 300,000). AID 2314; in the data active means max response mostly above about 13%, no sharp cut-off; inactive means mostly below about 14%; further: read at 38.3 µM for the half of the compounds with a filed dose; 0% is about no effect
LmPK inh = inhibitors of Leishmania mexicana pyruvate kinase; Potency, µM (highest dose often 57.5 µM), for the others: top-dose activity change, negative = inhibition, most hits filed as inhibitors; Q27686; actives 0.37% (n = 290,000); purified LmPK, Kinase-Glo ATP luminescence, 1 h; further: potency means the concentration at half of the fitted maximal effect; on the % scale 0 is the no-effect control and ±100 the full control effect
Target sequence (Q27686 whole entry, looked up): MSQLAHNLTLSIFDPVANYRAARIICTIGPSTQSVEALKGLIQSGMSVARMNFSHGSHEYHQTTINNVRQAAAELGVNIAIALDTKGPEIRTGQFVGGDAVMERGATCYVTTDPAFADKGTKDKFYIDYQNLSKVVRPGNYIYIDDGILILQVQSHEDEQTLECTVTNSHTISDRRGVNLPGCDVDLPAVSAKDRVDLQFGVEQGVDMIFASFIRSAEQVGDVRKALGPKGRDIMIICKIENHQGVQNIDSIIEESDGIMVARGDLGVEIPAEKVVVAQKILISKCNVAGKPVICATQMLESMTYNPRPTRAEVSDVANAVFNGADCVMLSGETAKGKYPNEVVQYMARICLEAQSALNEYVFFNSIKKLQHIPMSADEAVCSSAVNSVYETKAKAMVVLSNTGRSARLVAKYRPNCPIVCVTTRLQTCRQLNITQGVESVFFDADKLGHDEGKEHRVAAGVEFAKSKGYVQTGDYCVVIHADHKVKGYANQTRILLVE
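In 50 mM imidazole pH 7.2 with 7 mM MgCl2, LmPK (0.1 nM) turned over PEP (0.5 mM) and ADP (0.1 mM) for 1 h at room temperature. Luciferase read-out of ATP.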
The depositor's hits bear a star; u = inconclusive; x = no result given; [ ] = dose if it differs, or a comment. Unless noted, the call rests on the fitted dose curve; in most records, active means well fitted curve in the direction sought with a large enough effect; inconclusive means small, poorly fitted or top-dose-only effect, or another doubt; inactive means no such curve, though single readings can be large; an effect the other way counts as inactive or inconclusive.

SMILES	FBPA Giardia inh	NS1 function inh	Shiga toxin inh	CHX counter	LmPK inh
N#Cc1ccc(-c2ccc(OCC(O)CN3CCCCC3)cc2)cc1 (configuration not stated)	-5.5%	6.7%	-4.7	-3.7	1.5%
Cc1ccc(C(=O)Nc2nccc(C)n2)cc1	0.3%	7.6%	x	12.2	-4.8%
CC(=O)c1cccc(NC(=O)CCCCCn2nnc3ccccc3c2=O)c1	16.2%	-1.4%	3.4	5.9	-2.3%
CCOC(=O)[C@]1(C(NC(=O)OC)c2cccc(C)c2)CCCC1=O (some centres not stated)	-1.1%[12.9 µM]	x	x	x	x
C[C@@]12C=CC(=O)C=C1CC[C@H]1[C@H]3CC[C@](O)(C(=O)CO)[C@]3(C)CC(=O)[C@@H]12	1.6%[21.7 µM]	x	x	x	x
O=C(NNC1=C(C(=O)C(F)(F)F)CCC1)c1cccc(Cl)c1	-2.0%	-148.3%	85.1*	27.7*	-7.3%
Cc1ccc(NC(=O)N2CCC(NC(=O)c3ccccc3C)CC2)cc1	23.8%	-3.2%	22.4	-1.3	-0.3%
O=C1c2ccccc2NC2(CCCC2)N1O	u	-4.6%	53.2*	15.6*	0.8%
COc1cc(C=O)ccc1OS(=O)(=O)c1ccccc1[N+](=O)[O-]	-20.9%	-30.5%	22.1	22.3*	-13.4%
Cc1ccc(NC(=O)C(=O)N2CCCC2)cc1Cl	0.6%	18.0%	115.9*	38.7*	-11.1%
COc1ccc(COC(=O)N/N=C2/C[C@@H](O)[C@@H](O)[C@@H]3[C@@H]4C(=O)N([C@@H](C)c5ccccc5)C(=O)[C@H]4CC[C@H]23)cc1	-4.6%[12.9 µM]	x	x	x	x
Cc1cc2[nH]c3ccccc3c2cn1	1.9%	14.1%	19.9	1.8	-5.3%
O=C(Nc1ccccn1)c1ccc([N+](=O)[O-])cc1Cl	4.0%	6.6%	34.8	16.1*	0.0%
[N-]=[N+]=NC[C@H](c1ccccc1)N1CCN(Cc2ccccc2)CCC1=O	5.7%	7.8%	-4.6	-1.0	-0.8%
C=CCc1c(C)nc(-c2ccccc2)nc1N/N=C(\C)c1ccccc1	u	13.0%	20.8	12.0*	0.8%
Cc1ccnc(NS(=O)(=O)c2ccc3ccccc3c2)n1	-19.9%	14.8%	x	-1.5	5.0%
O=C(Nc1ccc2cn[nH]c2c1)c1ccc(Cl)c(S(=O)(=O)N2CCOCC2)c1	-0.7%	6.2%	4.6	45.5*	0.7%
COCCN(C(=O)COC(=O)COc1ccc(Cl)c(C)c1)c1c(N)n(Cc2ccccc2)c(=O)[nH]c1=O	-10.4%	-2.2%	-6.7	1.1	-4.4%
CCOC(=O)/C(=N\Nc1ccccc1Cl)N1CCN(Cc2ccccc2)CC1	-0.2%	-25.1%	-13.1	20.5*	-0.7%
COc1ccc(-n2c(C)cc(C3=NNC(=NC4CC4)SC3)c2C)cc1	-24.8%	x	85.3*	40.3*	2.2%
Cc1nc(NC(=O)c2cccc(-c3cc4ccccc4oc3=O)c2)ccc1Br	4.9%	22.4%	30.7	1.7	0.6%
COc1ccccc1N(CC(=O)NC1CCCC1)C(=O)c1cnn(C(C)C)c1	5.2%	-4.3%	56.2*	28.3*	0.3%
COc1ccc(NC(=O)CSc2nccn2Cc2ccccc2)c(OC)c1	x	-25.5%	17.2	12.2	-2.1%
CC(C)(C)OC(=O)N/N=C/c1c[nH]c2ccccc12	3.2%	-4.3%	72.9*	55.6*	-2.7%
COc1ccc(-c2cc(=O)c3ccccc3s2)cc1	-4.1%	-94.7%	92.5*	29.0*	-4.2%
SMILES	FBPA Giardia inh	NS1 function inh	Shiga toxin inh	CHX counter	LmPK inh
COc1cc(C(=O)N/N=C/c2ccc(OC(=O)c3ccccc3)c(OC)c2)ccc1O	1.3%	-3.3%	-4.0	6.0	6.4%
COC(=O)NNC(=O)/C=C/c1ccccc1	0.2%	11.4%	-6.6	-4.1	0.0%
COC(=O)C1=C(Nc2ccccc2NC(=O)CCCC(=O)O)CSC1	-15.2%	2.6%	29.3	13.5*	-8.4%
Cc1ccc(O)c(-c2cc(-c3cccc(F)c3)n[nH]2)c1	-3.8%	-87.9%	59.9	24.2*	5.0%
COc1ccc(OC)c(-c2csc(NC(=O)Cc3ccc(F)cc3)n2)c1	x	-1.1%	36.4	17.0	-2.5%
Cc1ccc(S(=O)(=O)Nc2ccc(Nc3ccccc3)cc2)cc1	9.1%	-81.4%	-1.8	-3.3	2.0%
Cc1ccc(NC(=O)Nc2ccc([N+](=O)[O-])cc2)nc1	2.1%	x	22.0	6.8	3.0%
CCc1cc(=O)oc2cc(C)cc(OC(C)C(=O)NCCCN3CCCC3=O)c12 (configuration not stated)	x	-6.8%	2.2	10.5	0.4%
COc1ccc(NC(=O)c2cccc(N3C(=O)c4cccc([N+](=O)[O-])c4C3=O)c2)cc1	x	1.7%	25.7	24.3*	-5.8%
O=C(Nc1cccc(F)c1)N1CCC(c2ccccc2)CC1	0.1%	-10.2%	73.7*	41.4*	-4.9%
CCOc1ccc(N(CC(=O)NCc2ccccc2OC)S(C)(=O)=O)cc1	2.4%	-2.5%	91.7*	42.6*	2.8%
COc1cccc(CN2CC(C(=O)NCCCc3ccncc3)CCC2=O)c1 (configuration not stated)	x	4.2%	-9.6	-3.8	-4.2%
O=C(Nc1cccc(-c2nc3cccnc3s2)c1)c1ccc(Cl)nc1	4.9%	1.6%	21.5	6.7	0.5%
CN(C)c1cccc(C(=O)OCC(=O)Nc2nccs2)c1	-0.6%	11.6%	100.9*	30.3*	-2.4%
